Bioassay records deposited in PubChem BioAssay by National Center for Advancing Translational Sciences (NCATS).
TDP1 cell CPT – DT40-hTDP1 cell growth loss with CPT. chicken DT40 Tdp1-/-;hTDP1 cells + 20 nM CPT, ATP luminescence, 48 h. Potency, µM (highest dose often 46.2 µM), for inactives: at the highest dose activity change, negative = growth inhibition, hits mostly inhibitors. hit rate 12% among 420,000; note: potency is the fitted concentration of half-maximal effect; nearly all actives have a fitted effect of over 55% in size
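Chicken DT40 Tdp1-/- cells stably complemented with human TDP1 were seeded at 400 cells/well in medium containing 20 nM camptothecin, exposed to pin-transferred compounds, and grown at 37 °C for at least 48 hr. Viability was read as ATP luminescence.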
IL1B secr inh – inflammasome signaling inhibition, IL-1 beta readout. activity change, % at 57.5 µM. hit rate 4.7% among 360,000. THP-1 LPS/ATP IL-1B secretion, AlphaLISA, 16 h; active compounds read low; in the data active = activity change below about -50%; inconclusive = mostly about -30% to -49%
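THP-1 cells pretreated 1 hr with compounds (up to 57.5 uM final), then stimulated with LPS (250 ng/mL final) plus ATP (1.25 mM final); secreted IL-1B measured by AlphaLISA after 16 hr, decreased signal indicating inhibition.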
ALOX12 inh – ALOX12 (human) lipoxygenase inhibition. P18054. purified 12hLO, xylenol orange hydroperoxide absorbance. Potency, µM (titrated, usually from 108 µM), for inactives: top-dose activity change, negative = inhibition, actives largely listed as inhibitors. hit rate 1.1% among 580,000. AID 1671190; note: potency is the fitted concentration of half-maximal effect
Target sequence (P18054 whole entry, looked up): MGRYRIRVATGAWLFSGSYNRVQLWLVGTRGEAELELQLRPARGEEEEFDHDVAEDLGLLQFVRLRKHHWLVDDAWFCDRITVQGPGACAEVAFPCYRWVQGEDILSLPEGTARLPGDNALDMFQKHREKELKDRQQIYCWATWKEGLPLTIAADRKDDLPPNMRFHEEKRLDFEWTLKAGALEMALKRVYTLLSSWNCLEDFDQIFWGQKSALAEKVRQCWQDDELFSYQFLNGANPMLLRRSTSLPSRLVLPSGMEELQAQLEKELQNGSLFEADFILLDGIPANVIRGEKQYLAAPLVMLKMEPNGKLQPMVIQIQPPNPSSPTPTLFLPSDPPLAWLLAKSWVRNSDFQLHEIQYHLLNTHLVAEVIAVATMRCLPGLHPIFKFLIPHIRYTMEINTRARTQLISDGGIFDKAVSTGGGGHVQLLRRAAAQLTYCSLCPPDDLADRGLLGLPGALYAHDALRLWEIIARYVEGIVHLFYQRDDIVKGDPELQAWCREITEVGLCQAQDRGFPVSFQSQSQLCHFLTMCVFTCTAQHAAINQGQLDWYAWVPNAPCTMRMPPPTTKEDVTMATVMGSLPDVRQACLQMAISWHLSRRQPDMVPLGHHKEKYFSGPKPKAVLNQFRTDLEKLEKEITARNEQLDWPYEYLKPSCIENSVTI
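Purified human 12hLO at 150 nM in 25 mM Hepes, 0.01% Triton X-100, pH 7.0, preincubated 15 min at room temperature with compound. Reaction started with 40 uM arachidonic acid, 30 min at room temperature. Hydroperoxide measured by Fe-xylenol orange, 573/405 nm absorbance ratio.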
HT1080 IDH1KD tx – HT-1080 IDH1 knockdown cell toxicity (counter line) | hit rate 2% among 360,000 | Potency, µM (highest dose often 46.1 µM), without a hit: top-dose activity, negative = toxicity, most hits filed as cytotoxic | HT-1080 IDH1 knockdown viability, ATP luminescence, 48 h;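 note: potency is the fitted concentration of half-maximal effect; 0% = DMSO wells and -100% = cell-free medium wells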
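Using the IDH1-knockdown HT-1080 line run in the same batch and compound series as the NT line, viability after 48 h at 37 °C was determined by CellTiter-Glo luminescence and expressed as % activity.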
TDP1 cell noCPT – qHTS for Inhibitors of human tyrosyl-DNA phosphodiesterase 1 (TDP1): qHTS in cells in absence of CPT. DT40 Tdp1-/- hTDP1 cells, no CPT, ATP luminescence, 48 h. Potency, µM (highest dose often 46.2 µM), for the others: top-dose activity change, negative = growth inhibition, most hits filed as inhibitors. hit rate 15% among 420,000. AID 686978, 2013; note: potency is the fitted concentration of half-maximal effect; nearly all actives have a fitted effect of over 55% in size
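Compound effects on proliferation are scored in DT40 Tdp1-/-;hTDP1 cells in the absence of CPT. ATP levels (CellTiter-Glo luminescence) are recorded after a ≥48 hr, 37 °C incubation.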
HT1080NT lethal – kills 2HG-producing HT-1080-NT fibrosarcoma cells. HT-1080-NT fibrosarcoma viability, CellTiter-Glo ATP luminescence, 48 h. Potency, µM (doses to about 46.1 µM), for inactives: at the highest dose activity, negative = less viability, actives largely listed as cytotoxic. hit rate 1.6% among 360,000;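 note: NT is the 2HG producing partner of a matched IDH1 knockdown line; potency is the fitted concentration of half-maximal effect; 0% = DMSO-treated cells and -100% = media-only wells without cells; nearly all actives have a fitted effect of over 55% in size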
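Luminescent CellTiter-Glo readout after 48 hours of compound exposure at 37 degrees C defined viability of HT-1080-NT cells. Activity was normalized to DMSO wells and cell-free media wells; concentration-response curves were fitted and assigned curve classes.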
Starred values were filed as active, the others as inactive; ? = inconclusive; . = no result given; [ ] = another dose, or the depositor's remark. Shown is part of a subset that was picked to be rich in hits. Unless noted, calls come from the whole dose curve; as a rule, active = well fitted curve in the direction sought with a large enough effect; inconclusive = small, poorly fitted or top-dose-only effect, or another doubt; inactive = no such curve, though single readings can be large; an effect the other way counts as inactive or inconclusive. Unless noted, % is set by controls: 0 for no effect and ±100 for the full control effect.

SMILES	TDP1 cell CPT	IL1B secr inh	ALOX12 inh	HT1080 IDH1KD tx	TDP1 cell noCPT	HT1080NT lethal
NC(=O)c1cnn2c(-c3cccc(C(F)(F)F)c3)ccnc12	6%	.	346%	14%	0%	9%
CCc1nc(SCC(=O)Nc2nnc(CC)s2)c2c(=O)n(C)c(=O)n(C)c2n1	6.5µM*	-10	-14%	-3%	8.2µM*	-1%
O=c1c2ccccc2nc(/C=C/c2cc(Br)ccc2O)n1CCCO	?	-101*	?	?	16µM*	?
O=C1C(Nc2ccccc2)=CC(=O)c2ncccc21	1µM*	.	11%[176 µM]	.	1.1µM*	.
COc1ccc(OCCSc2nnc(CCNC(=O)c3ccc(Cl)c(Cl)c3)n2C)cc1	25µM*	-1	20%	-30%	?	-18%
CC(C)c1onc(C(=O)Nc2cccc(O)c2)c1[N+](=O)[O-]	-20%	-12	-8%	2%	-6%	16%
O=C(COc1ccccc1)NC(NC(=S)Nc1ccccc1O)C(Cl)(Cl)Cl (stereo unspecified)	?	-4	-7%	?	-28%	-1%
N#C/C(=C(/O)COC(=O)CCCNC(=O)c1ccc(Cl)cc1)c1nc2ccccc2[nH]1	-10%	144	53%	-3%	-18%	0%
COCCn1cnnc1C(C)NC(=O)c1cn(C2CCC(N)CC2)nn1 (stereo unspecified)	.	.	39%	.	.	.
COCc1noc([C@@H]2CN(S(=O)(=O)Cc3cccc(F)c3)C[C@H]2C(N)=O)n1	.	.	10%	.	.	.
CCCCCCCCN1C(=O)[C@H](CC(=O)NCCCOC)C[C@@]2(C(=O)OC)CCCCC=C12	?	-6	4%	-16%	16µM*	-13%
O=C(Cc1cccc2ccccc12)NN=Cc1ccc2c(c1)CCC2	?	1	?	-1%	21µM*	-2%
CC1(C)CC(NC(=O)c2coc(=O)c(Br)c2)CC(C)(C)N1	0.33µM*	-15	75%	5%	0.52µM*	10%
COc1ccc(NC(=O)c2ccco2)cc1NC(=O)c1cc(Br)ccc1Cl	-28%	.	-27%	.	21µM*	.
COc1ccc(CNC(=O)c2sc(=O)n(Cc3ccc(C)cc3)c2C)cc1	?	?	0%	-2%	?	5%
COc1ccccc1Oc1c(CCC(=O)NCc2ccco2)c(C)nn1-c1ccc(F)cc1	.	.	-2%	.	.	.
Cc1cc(NC(=O)COC(=O)c2cc3c(F)cccc3s2)no1	.	.	2%	.	.	.
O=C1C=C(Nc2ccccc2C(=O)O)c2ccccc2C1=O	?	47	?	18µM*	?	?
CC(C)(C)c1ccc(C(=O)C=[N+]=[N-])cc1	26µM*	8	0%	19%	15µM*	17%
Cc1c(C(=O)Oc2cccc3cccnc23)cccc1[N+](=O)[O-]	?	-66*	-14%	?	?	?
CCc1nc2c(OCCOc3ccc(F)cc3)cccn2c1N(C)C(=O)C(C)C	?	-8	0%	2%	16µM*	1%
CCCCCCCn1ccc(=N)cc1	0.52µM*	?	0%	?	0.52µM*	?
CC(C)c1cc(Cn2c3ccccc3c(=O)n2C(C)Cn2cc(C3=CCCCC3)nn2)on1 (stereo unspecified)	?	-28	?	1%	?	-6%
Cc1ccc(C(=O)CC(=O)COc2ccc(Cl)cc2)cc1	?	0	?	?	15µM*	?
O=C(C1=C[C@H](c2ccccc2)C[C@H](OCc2ccc(CO)cc2)O1)N1CCN(Cc2ccccc2)CC1	?	-60*	-8%	-9%	?	-15%
COc1ccc(Cl)cc1NS(=O)(=O)c1cc(Br)cc2c1N(C(=O)C1CC1)CC2	?	.	0%	.	?	.
COCCn1c(=O)n([C@H]2CCCN(C(=O)c3cnc(C)cn3)C2)c2ncccc21	.	.	3%	.	.	.
